This is part of a sample that, as a whole, favours compounds with a hit. Of some 83,000 tested, about 20% had one in any assay.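 Cell lines were cultured in 96-well plates, exposed to a single compound concentration, and assessed for percent growth 48 hours later.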 A number with no mark means an inactive call. Calls of active or inactive are those of the source. The calls were made as follows: active = growth percent below 10; inactive = the rest.

Among the test systems are SR leukemia; RPMI-8226 leukemia; OVCAR-8 ovarian; OVCAR-5 ovarian; OVCAR-4 ovarian; SK-OV-3 ovarian; IGROV1 ovarian; OVCAR-3 ovarian; HS 578T breast; T-47D breast; BT-549 breast; MDA-MB-435 melanoma; SW-620 colon; MCF7 breast; HCT-116 colon; HCC-2998 colon; KM12 colon.
Experiment in all cases: NCI-60 one-dose screen, 48 h (100 = growth as untreated, 0 = no growth, -100 = all killed)
What all share (conditions): 10 µM unless noted

Consider `C=C(C)[C@@H]1CC[C@]2(C(=O)NC(C)=O)CC[C@]3(C)[C@H](CC[C@@H]4[C@@]5(C)CCCNC(C)(C)[C@@H]5CC[C@]43C)[C@@H]12`, for which the growth in the assay with SR leukemia was -24.5% (active); in the assay with RPMI-8226 leukemia it was -30.3% (active); with OVCAR-8 ovarian, 17.5%; with OVCAR-5 ovarian, 67.9%; in the assay with OVCAR-4 ovarian, 33.9%; in the assay with SK-OV-3 ovarian, 68.6%. Also, the growth was 20.4% in the assay on IGROV1 ovarian; -34.3% (active) in the assay on OVCAR-3 ovarian; 52.3% in the assay with HS 578T breast; 17.6% with T-47D breast; 63.1% with BT-549 breast; -88.7% (active) in the assay with MDA-MB-435 melanoma. Besides, the growth was -50% (active) with SW-620 colon; -17.3% (active) with MCF7 breast; -69.7% (active) with HCT-116 colon; -58.3% (active) with HCC-2998 colon; -2.16% (active) in the assay on KM12 colon.

As to `COc1ccc(N/N=C/c2ccc3c(c2)Sc2ccccc2N3C)cc1`, the growth is 42.2% in the assay on SR leukemia; 78.2% with RPMI-8226 leukemia; 65.9% in the assay with OVCAR-8 ovarian; 53.3% with OVCAR-5 ovarian; 60.7% in the assay on OVCAR-4 ovarian; 87.4% with SK-OV-3 ovarian. Further, the growth was 55.8% in the assay with IGROV1 ovarian; 77.7% in the assay on OVCAR-3 ovarian; 95.1% in the assay with HS 578T breast; 51.9% in the assay on T-47D breast; 96.1% with BT-549 breast; 17.6% in the assay on MDA-MB-435 melanoma. Besides, the growth was 27.1% with SW-620 colon; 32.3% in the assay with MCF7 breast; 53.6% in the assay on HCT-116 colon; 85% in the assay on HCC-2998 colon; 16.9% with KM12 colon.

As for `CC(=O)CC(=O)c1ccccc1.[Cu+2]`, the growth with SR leukemia was 51.8%; with RPMI-8226 leukemia, 97.8%; in the assay on OVCAR-8 ovarian it was 110%; in the assay on OVCAR-5 ovarian, 107%; in the assay with OVCAR-4 ovarian, 106%; with SK-OV-3 ovarian it was 82.4%. The growth in the assay on IGROV1 ovarian is 87%; in the assay with OVCAR-3 ovarian it was 114%; in the assay on HS 578T breast, 119%; with T-47D breast it was 93.2%; with MDA-MB-435 melanoma, 105%; with SW-620 colon it was 103%. Also, the growth in the assay on HCT-116 colon is 97.7%; in the assay on HCC-2998 colon, 107%; with KM12 colon, 98.2%.

Consider `CCCn1cnc2c(c1=N)C(c1ccc(Cl)cc1)c1sc3c(F)cccc3c1O2` (centres undefined), for which the growth in the assay on SR leukemia is 24.7%; in the assay on RPMI-8226 leukemia it was 29.6%; with OVCAR-8 ovarian, 86.4%; with OVCAR-5 ovarian, 81.6%; in the assay with OVCAR-4 ovarian, 66.2%; with SK-OV-3 ovarian, 102%. The growth is 59.5% in the assay on IGROV1 ovarian; 81.4% in the assay on OVCAR-3 ovarian; 91.2% in the assay on HS 578T breast; 105% in the assay on BT-549 breast; 77.7% in the assay on MDA-MB-435 melanoma; 55.5% with SW-620 colon. In addition, the growth with MCF7 breast was 32.3%; in the assay with HCT-116 colon, 57.8%; in the assay with HCC-2998 colon, -20% (active); with KM12 colon, 66.6%.

On to `CC1(C)C2=C(C(=O)N1Cc1ccccc1)C(c1ccco1)N(C(=O)C1CCC1)CCN2` (centres undefined), for which the growth in the assay on SR leukemia was 94.9%; in the assay on RPMI-8226 leukemia, 106%; in the assay on OVCAR-8 ovarian, 115%; in the assay on OVCAR-5 ovarian, 95.6%; with OVCAR-4 ovarian, 97.1%; in the assay with SK-OV-3 ovarian it was 103%. The growth is 103% with IGROV1 ovarian; 107% with OVCAR-3 ovarian; 121% in the assay with HS 578T breast; 90.9% in the assay on T-47D breast; 106% with BT-549 breast; 101% in the assay on MDA-MB-435 melanoma. The growth is 103% with SW-620 colon; 103% in the assay with MCF7 breast; 92.6% in the assay with HCT-116 colon; 98.4% in the assay with HCC-2998 colon; 101% in the assay with KM12 colon.

As to `O=C(Nc1cccc(Cl)c1)Oc1c(Cl)c(Cl)c(Cl)c(Cl)c1Cl`, the growth in the assay with SR leukemia was 96.3%; in the assay with RPMI-8226 leukemia it was 95.4%; in the assay on OVCAR-8 ovarian, 98.9%; in the assay with OVCAR-5 ovarian, 95.2%; with OVCAR-4 ovarian, 89%; with SK-OV-3 ovarian, 85%. Besides, the growth with IGROV1 ovarian was 87.8%; with OVCAR-3 ovarian it was 101%; in the assay on HS 578T breast it was 82.8%; in the assay on T-47D breast, 80.1%; with BT-549 breast, 88.5%; with MDA-MB-435 melanoma, 98.7%. Besides, the growth in the assay with SW-620 colon is 100%; in the assay with HCT-116 colon, 95.7%; in the assay on HCC-2998 colon it was 119%; in the assay on KM12 colon, 102%.

On to `N#C/C(=C\c1cccc2cnccc12)N1N=NC2C=CC=CC21` (centres undefined), for which the growth with SR leukemia was 26.3%; in the assay on RPMI-8226 leukemia, 18.8%; in the assay with OVCAR-8 ovarian, 42.9%; with OVCAR-5 ovarian, 51.8%; in the assay on OVCAR-4 ovarian, 25.2%; with SK-OV-3 ovarian it was 86.1%. Also, the growth in the assay with IGROV1 ovarian is 27.9%; in the assay with OVCAR-3 ovarian it was 6.92% (active); in the assay on HS 578T breast it was 24.2%; in the assay with T-47D breast, 23.8%; in the assay with BT-549 breast, 41.6%; in the assay on MDA-MB-435 melanoma it was 9.28% (active). The growth with SW-620 colon is 13.1%; with MCF7 breast it was 13.6%; with HCT-116 colon it was 14.2%; in the assay with HCC-2998 colon it was 91.7%; in the assay with KM12 colon, 43.5%.

Regarding `CCOC(=O)C1=C(C)N(C)C(=O)N(C)C1c1ccccc1` (centres undefined), the growth in the assay on SR leukemia is 125%; in the assay with RPMI-8226 leukemia, 99.4%; in the assay on OVCAR-8 ovarian, 104%; in the assay with OVCAR-5 ovarian it was 84.1%; in the assay on OVCAR-4 ovarian it was 103%; in the assay with SK-OV-3 ovarian it was 93.9%. In addition, the growth is 110% with IGROV1 ovarian; 99.1% with OVCAR-3 ovarian; 108% in the assay on HS 578T breast; 96.3% with T-47D breast; 110% in the assay on BT-549 breast; 89.2% in the assay with MDA-MB-435 melanoma. Moreover, the growth is 97.5% in the assay on SW-620 colon; 107% with MCF7 breast; 79.4% in the assay on HCT-116 colon; 93.2% in the assay on HCC-2998 colon; 103% in the assay on KM12 colon.

On to `Cc1ccc(C2=Nc3c(N)nc(N)nc3NC(c3cccc(Nc4ccnc5cc(C(F)(F)F)ccc45)c3)C2)cc1` (centres undefined), for which the growth in the assay with SR leukemia is -8.2% (active); in the assay on RPMI-8226 leukemia, -19.2% (active); in the assay with OVCAR-8 ovarian, 36.2%; in the assay with OVCAR-5 ovarian, 105%; with OVCAR-4 ovarian it was 58.2%; in the assay with SK-OV-3 ovarian, 31.4%. In addition, the growth in the assay on IGROV1 ovarian is 36.1%; with OVCAR-3 ovarian, 12.6%; with HS 578T breast, 26.3%; in the assay on T-47D breast, 46.9%; in the assay on BT-549 breast, 94%; with MDA-MB-435 melanoma, -40.1% (active). The growth in the assay with SW-620 colon was 19.1%; in the assay with MCF7 breast it was 6.88% (active); in the assay on HCT-116 colon it was 1.85% (active); in the assay with HCC-2998 colon, 35%; in the assay with KM12 colon it was 15%.
